Here are results for 37 compounds from PubChem BioAssay.

The list shows a part of the results. Active and inactive are the calls of the source.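 The calls were made as follows, unless noted: active = fluorescence ratio normalized to control raised more than 50% in primary screen plus both repeat runs; inactive = the rest.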

Inward rectifier potassium channel 2 (Mus musculus), sequence (P35561 whole entry, looked up): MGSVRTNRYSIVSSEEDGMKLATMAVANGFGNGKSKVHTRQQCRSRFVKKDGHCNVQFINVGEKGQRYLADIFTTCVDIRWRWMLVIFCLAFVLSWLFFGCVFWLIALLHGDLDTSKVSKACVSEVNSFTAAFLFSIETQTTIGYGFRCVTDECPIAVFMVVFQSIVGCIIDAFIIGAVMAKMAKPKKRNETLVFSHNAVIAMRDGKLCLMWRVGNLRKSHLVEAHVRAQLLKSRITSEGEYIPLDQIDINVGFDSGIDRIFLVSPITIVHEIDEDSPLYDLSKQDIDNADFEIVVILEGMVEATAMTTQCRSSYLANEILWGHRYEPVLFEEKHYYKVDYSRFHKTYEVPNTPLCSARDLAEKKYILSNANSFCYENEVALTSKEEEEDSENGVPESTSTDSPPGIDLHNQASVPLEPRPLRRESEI

The first assay addresses Inward rectifier potassium channel 2 (Mus musculus) (UniProt P35561). Description: mouse Kir2.1 channel blockers, retest, confirmation, cell-based, FluxOR thallium flux, duplicate (AID 2032;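 active = Primary-screen hit whose thallium flux fell at least 3 control SD below untreated wells in both duplicates, with normal baseline fluorescence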). The conditions noted are these: Kir2.1-expressing cells, FluxOR thallium flux fluorescence, at 10 µM; hits give low values.
On to `COc1cc(-n2c(=S)[nH]c3ccc(C)cc3c2=O)c(Cl)cc1Cl`, for which the compound was called inactive.
For the compound `c1ccc(C2NCc3ccccc3-n3cccc32)cc1` (stereo not drawn), the Tl flux remaining, % of negative control (hits give low values) was 52% (active).
On the same count and under the same terms, under `CNCC(O)c1cc(F)c(OCc2ccccc2)c(OCc2ccccc2)c1F` (stereo not drawn) stands 34.5% (active).
On the same count and under the same terms, under `COc1ccc(Br)cc1CNCCc1cccc(Cl)c1` stands 15.5% (active); under `CCOc1cccc(=NC2CCCCC2)c2c(C)[nH]c(C)c12`, 46.5% (active); under `Fc1ccc(N2CCN(Cc3ccc4c(c3)OCO4)CC2)cc1`, 36.5% (active).

System in a further assay: not listed separately
Description: nonspecific thallium flux effects in parental HEK293 cells, confirmation, counter-screen for Kir2.1 inhibitor project, cell-based, FluxOR thallium flux, duplicate, single concentration (AID 2105;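 active = dye signal at least 3 control SD above or below untreated wells in both duplicates, raw fluorescence within 3, either direction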;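 as to FluxOR signal as % of negative control (100 = no effect): percent is based on the flux ratio of peak minus minimum fluorescence over baseline F0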). The conditions noted are these: FluxOR thallium flux fluorescence, at 10 µM; 0% = unstimulated blank wells.
Regarding `COc1cc(-n2c(=S)[nH]c3ccc(C)cc3c2=O)c(Cl)cc1Cl`, the outcome was inactive.
Consider `c1ccc(C2NCc3ccccc3-n3cccc32)cc1` (stereo not drawn), for which the outcome was inactive.
Regarding `CNCC(O)c1cc(F)c(OCc2ccccc2)c(OCc2ccccc2)c1F` (stereo not drawn), the FluxOR signal as % of negative control (100 = no effect) was 74% (active).
For `COc1ccc(Br)cc1CNCCc1cccc(Cl)c1`, the outcome was inactive.
Same read-out and setting: under `CCOc1cccc(=NC2CCCCC2)c2c(C)[nH]c(C)c12` stands “inactive”; under `Fc1ccc(N2CCN(Cc3ccc4c(c3)OCO4)CC2)cc1`, “inactive”.

A further assay concerns TRPC4 beta (transient receptor potential cation channel C4), mouse. Nature of the assay: activators of mouse TRPC4 channel, confirmation, cell-based, Fluo4 calcium, HEK293 TRPC4beta/mu-opioid, duplicates, 10 µM (AID 2426). The conditions noted are these: Fluo4 calcium fluorescence, at 10 µM; hits give high values.
Turning to `Clc1ccc(OCC#CCN2CCCC2)cc1`, the result was inactive.
Regarding `CN(CCOc1ccc(C=C2C(=O)NC(=O)NC2=O)cc1)c1ccccn1`, the outcome was inactive.
The same measure, in the same setting: with `CCN1CC2C3CCC(C)(O3)C2C1` (stereo not drawn) the entry was “inactive”.
The same measure, in the same setting: under `CC(C)CNc1c2c(nc3ccccc13)CCC2` stands “inactive”; under `COC(=O)C1=C(c2cc3ccccc3s2)C[C@@H]2CC[C@H]1N2C(=O)NCCO`, “inactive”; under `Cc1ccc(-c2cc(-c3ccccc3)cc(-c3ccccc3)[n+]2-c2ccccc2)cc1`, “inactive”.
Regarding `Nc1ccccc1-[n+]1c(-c2ccccc2)cc(-c2ccccc2)cc1-c1ccccc1`, the outcome was inactive.
Take `Clc1ccc2c(c1)C(c1ccccc1Cl)=NCc1nnc(N3CCN(CCOc4ccccc4)CC3)n1-2`: the result was inactive.
Same read-out and setting: with `Cc1ccccc1CN1CCNCC1` the entry was “inactive”; with `CN1CCN(Cc2cc(=O)n3ccsc3n2)CC1`, “inactive”.
Regarding `CCC1=Nc2cc(C(=O)N3CCC4(CC3)OCCO4)ccc2Sc2ccc(Br)cc21`, the outcome was inactive.
On the same count and under the same terms, under `CCCCN1C(=O)NC(=O)C2(Cc3c(nc4c(C)cccn4c3=O)N3CCc4ccccc4C32)C1=O` (stereo not drawn) stands “inactive”; under `C=CCOC(=O)C1=C(C)OC(N)=C(C#N)[C@@]12C(=O)N(CC(N)=O)c1ccccc12`, “inactive”; under `FC(F)(F)c1ccc(CN2CCNCC2)cc1`, “inactive”.
For the compound `Clc1ccc(N2CCNCC2)nn1`, the result was inactive.
On the same count and under the same terms, with `O=[N+]([O-])c1ccc(N2CCNCC2)cc1N1CCCCCC1` the entry was “inactive”; with `C#CCN1C(=O)C2(C(C#N)=C(N)OC(C)=C2C(=O)OCc2ccccc2)c2ccccc21` (stereo not drawn), “inactive”; with `Cc1ccc(-c2nc(N(C)C3CCN(C)CC3)c3ccccc3n2)cc1`, “inactive”.
Still for that read-out and setting: under `c1ccc2nc(OCCN3CC3)ccc2c1` stands “inactive”.
On to `Cc1cc(OC(C)C(=O)NCc2ccncc2)c2c3c(c(=O)oc2c1)CCCC3` (stereo not drawn), for which the outcome was inactive.
`CCNCCNc1ccc([N+](=O)[O-])c2cccnc12`: the result was inactive.
Same read-out and setting: under `CN(C)CCn1cnc2ccccc21` stands “inactive”.
With `COC(=O)C(O)(c1ccc(NC(=S)NC(=O)c2ccc(Cl)cc2Cl)c(C)c1)C(F)(F)F` (stereo not drawn), the result was inactive.
With `COc1ccc(C(=O)C2CN(C)CC2c2ccc(Cl)cc2)cc1` (stereo not drawn), the result was inactive.
With `CC(Cc1ccccc1)NCC(=O)Nc1cc(N(C)C)nc2ccccc12` (stereo not drawn), the result was inactive.
The same measure, in the same setting: with `Nc1c([N+](=O)[O-])cc(F)c(N2CCNCC2)c1Br` the entry was “inactive”; with `Oc1c(Br)cc(Br)cc1CN1CCN(Cc2ccccc2)CC1`, “inactive”; with `CCNc1cc(N2CCNCC2)ccc1[N+](=O)[O-]`, “inactive”.
Same read-out and setting: with `CCn1ccnc1CN1CCCC(C(=O)c2cccc(C(F)(F)F)c2)C1` (stereo not drawn) the entry was “inactive”.
The same measure, in the same setting: with `CCc1ccc(OCCCN=C(C)c2c(O)n(C)c(=O)n(C)c2=O)cc1` the entry was “inactive”.
As to `Cc1cccc(N=Cc2c(O)n(-c3ccccc3C)c(=O)[nH]c2=O)c1`, the outcome was inactive.
